In PubChem BioAssay (EPA / NIEHS):
Activity calls are given as the source filed them. Rule for the calls: active = hit-call score of the fitted dose curve at least 0.9, where 1 is the maximum; inactive = score below 0.9.

Assays:
[1] = read-out: Vascular cell adhesion molecule 1 (VCAM1), VCAM1 (gene 7412); experiment: BSK_CASM3C_VCAM1: BioMAP Diversity Plus: CASM3C Assay for Vascular cell adhesion molecule 1 (VCAM1) Biomarker Activity (AID 2283055); conditions: primary human coronary artery smooth muscle cells; actives raise or lower the signal;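 note: VCAM-1 protein level quantified by ELISA on the cells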
[2] = read-out: Collagen III, COL3A1 (gene 1281); experiment: BSK_hDFCGF_CollagenIII: BioMAP Diversity Plus: hDFCGF Assay for Collagen III Biomarker Activity (AID 2283056); conditions: primary human foreskin fibroblasts; actives raise or lower the signal
Procedure, shortened: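 ELISA read-out of collagen III from human skin fibroblast cultures sampled 24 h post-dosing. Values were derived by bidirectional fitting relative to the DMSO vehicle control.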

[3] = read-out: Epidermal growth factor receptor (EGFR), EGFR (gene 1956); experiment: BSK_hDFCGF_EGFR: BioMAP Diversity Plus: hDFCGF Assay for Epidermal growth factor receptor (EGFR) Biomarker Activity (AID 2283057); conditions: primary human foreskin fibroblasts; actives raise or lower the signal
Procedure, shortened: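 Primary human foreskin fibroblasts were exposed to compound for 24 h, after which cell-surface EGFR was quantified by ELISA. Activity was fitted bidirectionally against the DMSO negative control as baseline.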

[4] = BSK_hDFCGF_Proliferation: Cell Proliferation Assessment in the BioMAP Diversity Plus: hDFCGF Assay (AID 2283059); conditions: primary human foreskin fibroblasts;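 note: curves fitted for both rise and fall of signal versus DMSO baseline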
Procedure, shortened: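 Steps: dose primary human dermal fibroblasts (foreskin); […] fix in 10% TCA; stain with 0.1% SRB; read 560 nm; fit gain or loss of signal against DMSO.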

[5] = read-out: Macrophage colony-stimulating factor (MCSF), CSF1 (gene 1435); experiment: BSK_hDFCGF_MCSF: BioMAP Diversity Plus: hDFCGF Assay for Macrophage colony-stimulating factor (MCSF) Biomarker Activity (AID 2283060); conditions: primary human foreskin fibroblasts; actives raise or lower the signal
Procedure, shortened: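 Primary human foreskin fibroblasts dosed with chemical; 24 h later, M-CSF quantified by ELISA; curves fitted in both directions vs DMSO negative control.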

[6] = BSK_hDFCGF_SRB: Viability Assessment in the BioMAP Diversity Plus: hDFCGF Assay (AID 2283061); conditions: primary human foreskin fibroblasts;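 note: cells exposed to compound for 24 h before the read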
Procedure, shortened: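 Readout is SRB absorbance at 560 nm, reflecting total protein in parallel cultures of human foreskin fibroblasts harvested 24 h after chemical dosing. Activity was fitted bidirectionally relative to DMSO.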

[7] = read-out: TIMP metallopeptidase inhibitor 1 (TIMP1), TIMP1 (gene 7076); experiment: BSK_hDFCGF_TIMP1: BioMAP Diversity Plus: hDFCGF Assay for TIMP metallopeptidase inhibitor 1 (TIMP1) Biomarker Activity (AID 2283062); conditions: primary human foreskin fibroblasts; actives raise or lower the signal
Procedure, shortened: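 Human skin fibroblasts (primary), hDFCGF system; compound exposure 24 h; TIMP-1 by ELISA; bidirectional fit vs DMSO negative control; overt cytotoxicity by SRB in parallel wells.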

[8] = read-out: Monokine induced gamma interferon (MIG), CXCL9 (gene 4283); experiment: BSK_hDFCGF_MIG: BioMAP Diversity Plus: hDFCGF Assay for Monokine induced gamma interferon (MIG) Biomarker Activity (AID 2283063); conditions: primary human foreskin fibroblasts; actives raise or lower the signal
Procedure, shortened: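 Chemicals were added to primary human foreskin fibroblast cultures, which were sampled 24 h later. MIG levels were then quantified by ELISA and responses fitted in both directions relative to DMSO.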

[9] = read-out: Matrix Metallopeptidase 1 (MMP1), MMP1 (gene 4312); experiment: BSK_hDFCGF_MMP1: BioMAP Diversity Plus: hDFCGF Assay for Matrix Metallopeptidase 1 (MMP1) Biomarker Activity (AID 2283064); conditions: primary human foreskin fibroblasts; actives raise or lower the signal
Procedure, shortened: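 Primary human foreskin fibroblasts in the hDFCGF system were dosed with test chemical, and MMP1 was measured by ELISA 24 h later. Values come from bidirectional curve fitting against the DMSO baseline.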

[10] = read-out: Vascular cell adhesion molecule 1 (VCAM1), VCAM1 (gene 7412); experiment: BSK_hDFCGF_VCAM1: BioMAP Diversity Plus: hDFCGF Assay for Vascular cell adhesion molecule 1 (VCAM1) Biomarker Activity (AID 2283065); conditions: primary human foreskin fibroblasts; actives raise or lower the signal;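 for AC50: VCAM-1 protein level quantified by ELISA after 24 h chemical exposure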
Procedure, shortened: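 Human foreskin fibroblast primary cells, chemical exposure 24 h; VCAM-1 by ELISA; bidirectional fit, DMSO = negative control/baseline.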

[11] = read-out: Plasminogen activator inhibitor-1 (PAI1), SERPINE1 (gene 5054); experiment: BSK_hDFCGF_PAI1: BioMAP Diversity Plus: hDFCGF Assay for Plasminogen activator inhibitor-1 (PAI1) Biomarker Activity (AID 2283066); conditions: primary human foreskin fibroblasts; actives raise or lower the signal
Procedure, shortened: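 Human foreskin fibroblasts in the hDFCGF system were dosed with compound for 24 h; PAI-1 was quantified by ELISA. Bidirectional curve fitting used DMSO as negative control and baseline.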

[12] = read-out: Intercellular Adhesion Molecule 1 (ICAM1), ICAM1 (gene 3383); experiment: BSK_KF3CT_ICAM1: BioMAP Diversity Plus: KF3CT Assay for Intercellular Adhesion Molecule 1 (ICAM1) Biomarker Activity (AID 2283067); conditions: primary human keratinocytes with fibroblasts; actives raise or lower the signal
Procedure, shortened: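 ICAM-1 levels are measured by ELISA 24 h after dosing a primary human co-culture of keratinocytes and foreskin fibroblasts. Activity in either direction is fitted relative to DMSO vehicle.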

[13] = BSK_KF3CT_SRB: Viability Assessment in the BioMAP Diversity Plus: KF3CT Assay (AID 2283069); conditions: primary human keratinocytes with fibroblasts;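 note: total protein by sulforhodamine B staining as a cytotoxicity measure; read 24 h after compound addition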
Procedure, shortened: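 Human primary keratinocyte plus foreskin fibroblast co-culture exposed to chemicals for 24 h. Total protein measured by 0.1% sulforhodamine B staining after 10% TCA fixation, read at 560 nm; bidirectional fitting versus DMSO baseline.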

[14] = read-out: Interleukin-1 alpha (IL1a), IL1A (gene 3552); experiment: BSK_KF3CT_IL1a: BioMAP Diversity Plus: KF3CT Assay for Interleukin-1 alpha (IL1a) Biomarker Activity (AID 2283070); conditions: primary human keratinocytes with fibroblasts; actives raise or lower the signal
Procedure, shortened: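 Human keratinocyte plus foreskin fibroblast primary co-culture, sampled 24 h after chemical dosing. IL-1a measured by ELISA; responses fitted bidirectionally against DMSO baseline (negative control), so gain or loss of signal both count.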

[15] = read-out: Transforming growth factor beta 1 (TGFb1), TGFB1 (gene 7040); experiment: BSK_KF3CT_TGFb1: BioMAP Diversity Plus: KF3CT Assay for Transforming growth factor beta 1 (TGFb1) Biomarker Activity (AID 2283072); conditions: primary human keratinocytes with fibroblasts; actives raise or lower the signal
Procedure, shortened: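 Human keratinocyte plus foreskin fibroblast primary co-culture, dosed with chemical for 24 h. TGF-b1 quantified by ELISA. Activity fitted bidirectionally against DMSO negative control as baseline.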

[16] = read-out: C-C motif chemokine 2 (Homo sapiens) (UniProt P13500); experiment: BSK_KF3CT_MCP1: BioMAP Diversity Plus: KF3CT Assay for Monocyte Chemoattractant Protein 1 (MCP1/CCL2) Biomarker Activity (AID 2283073); conditions: primary human keratinocytes with fibroblasts; actives raise or lower the signal
Procedure, shortened: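 ELISA readout of MCP-1 after 24 h chemical dosing of a human skin primary co-culture of keratinocytes and foreskin fibroblasts. Activity was fitted in both directions against DMSO.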

[17] = read-out: Matrix Metallopeptidase 9 (MMP9), MMP9 (gene 4318); experiment: BSK_KF3CT_MMP9: BioMAP Diversity Plus: KF3CT Assay for Matrix Metallopeptidase 9 (MMP9) Biomarker Activity (AID 2283074); conditions: primary human keratinocytes with fibroblasts; actives raise or lower the signal;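 for AC50: MMP9 protein level quantified by ELISA in the co-culture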
Procedure, shortened: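 Keratinocyte plus foreskin fibroblast human primary skin co-culture was dosed with chemical and MMP-9 was quantified by ELISA 24 h later. Bidirectional curve fitting used DMSO as negative control and activity baseline.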

[18] = read-out: Interleukin-8 (IL8), CXCL8 (gene 3576); experiment: BSK_hDFCGF_IL8: BioMAP Diversity Plus: hDFCGF Assay for Interleukin-8 (IL8) Biomarker Activity (AID 2283058); conditions: primary human foreskin fibroblasts; actives raise or lower the signal
Procedure, shortened: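 Cells used are human skin primary fibroblasts. Chemical is added, cultures run 24 h, then IL-8 is quantified by ELISA, and gain or loss versus DMSO control is fitted in both directions.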

[19] = read-out: TIMP metallopeptidase inhibitor 2 (TIMP2), TIMP2 (gene 7077); experiment: BSK_KF3CT_TIMP2: BioMAP Diversity Plus: KF3CT Assay for TIMP metallopeptidase inhibitor 2 (TIMP2) Biomarker Activity (AID 2283071); conditions: primary human keratinocytes with fibroblasts; actives raise or lower the signal
Procedure, shortened: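 Human primary keratinocyte/foreskin fibroblast co-culture dosed with chemical and sampled at 24 h. TIMP-2 levels quantified by ELISA; bidirectional fitting against DMSO negative control as baseline.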

Measured: AC50

CCCCCCCCCCCCc1cccc(S(=O)(=O)O)c1
active: [2] 16.2 µM | [3] 11.8 µM | [4] 8.86 µM | [5] 12.5 µM | [6] 18.1 µM | [7] 30.1 µM | [8] 27.6 µM | [9] 28.3 µM | [10] 12 µM | [11] 9.68 µM | [12] 28.4 µM | [13] 26.5 µM | [14] 33.3 µM | [15] 25.3 µM | [16] 28.7 µM | [17] 18 µM
inactive: [1]

CCCCN(CCCC)C(=S)[S-].CCCCN(CCCC)C(=S)[S-].[Ni+2]
not listed: [16]
inactive: all other assays above

Oc1cccc(-c2ccccc2)c1
active: [1] 31.7 µM | [2] 30 µM | [4] 35.3 µM | [5] 33.7 µM | [6] 30.7 µM | [10] 31.6 µM | [14] 20 µM | [19] 35 µM | [17] 31.5 µM
inactive: all other assays above

CC(C)(C)c1ccccc1O
inactive: all assays above

CC(C)N(C(=O)CCl)c1ccccc1
inactive: [3] | [14]
active: [1] 4.39 µM | [2] 1.69 µM | [18] 13.3 µM | [4] 2.45 µM | [5] 6.59 µM | [6] 3.03 µM | [7] 2.98 µM | [8] 3.85 µM | [9] 11.4 µM | [10] 1.43 µM | [11] 4.77 µM | [12] 28.5 µM | [13] 27.1 µM | [19] 14.2 µM | [15] 20 µM | [16] 11.1 µM | [17] 29.6 µM

c1ccc(-c2cccc(-c3ccccc3)c2)cc1
active: [2] 11.7 µM | [4] 11 µM | [5] 20 µM | [6] 12.2 µM | [7] 20 µM | [9] 5.57 µM | [10] 12.4 µM | [11] 20 µM | [14] 7.05 µM | [17] 8.97 µM
inactive: [1] | [3] | [18] | [8] | [12] | [13] | [19] | [15] | [16]

CCCCCCCCCCCCN(C)C
inactive: all assays above
